Measurements taken from the supplement of paper PMC10849652.
Of roughly 7,900 targets only a part is listed; those with a hit were picked by preference. About 0.6% of all pairs of compound and target were hits. Unmarked numbers belong to inactive results.

How the values were obtained:
Assay in all cases: log2 fold change, soluble protein after heating vs DMSO (PISA); higher = thermal stabilisation; K562 cells, 10 uM, 30 min; active = over 0.2 and 3.5 SD of the protein, either way, in both replicates (recomputed)
[1] = compound: CS(=O)(=O)c1ccc(-c2cnc(N)c(C(=O)Nc3ccccc3)n2)cc1
In short: (§1)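 Thermal stability values are relative to control samples and come from duplicates. They are expressed as log2 fold changes. For measurement, K562 cells (2×10^6 cells/mL) received 10 μM compound for 30 min, and aliquots were heated for 3 min over 48°C-58°C, pooled, and extracted at 4°C in PBS with 0.5% NP-40. Soluble protein, the supernatant after 21,000xg for 90 min, was quantified by TMTpro 16plex LC-MS/MS with equalised channel sums.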

crizotinib = compound: C[C@@H](Oc1cc(-c2cnn(C3CCNCC3)c2)cnc1N)c1c(Cl)ccc(F)c1Cl [crizotinib]
In short: as §1

[2] = compound: C[C@@H]1COCCN1C2=NC(=NC(=C2)C3(CC3)S(=O)(=O)C)C4=C5C=CNC5=CC=C4
In short: as §1

[3] = compound: C[C@H](C1=CC=C(C=C1)C(=O)NC2=C3C=CNC3=NC=C2)N
In short: as §1

duvelisib = compound: C[C@H](Nc1ncnc2nc[nH]c12)c1cc2cccc(Cl)c2c(=O)n1-c1ccccc1 [duvelisib]
In short: as §1

gandotinib = compound: Cc1cc(Nc2cc(CN3CCOCC3)c3nc(C)c(Cc4ccc(Cl)cc4F)n3n2)n[nH]1 [gandotinib]
In short: as §1

tozasertib = compound: Cc1cc(Nc2cc(N3CCN(C)CC3)nc(Sc3ccc(NC(=O)C4CC4)cc3)n2)n[nH]1 [tozasertib]
In short: as §1

[4] = compound: Cc1cc(SCc2sc(-c3ccc(C(F)(F)F)cc3)nc2C)ccc1OCC(=O)O
In short: as §1

doramapimod = compound: Cc1ccc(-n2nc(C(C)(C)C)cc2NC(=O)Nc2ccc(OCCN3CCOCC3)c3ccccc23)cc1 [doramapimod]
In short: as §1

ispinesib = compound: Cc1ccc(C(=O)N(CCCN)[C@@H](c2nc3cc(Cl)ccc3c(=O)n2Cc2ccccc2)C(C)C)cc1 [ispinesib]
In short: as §1

Sequence of UniProt Q8TEM1 (Q8TEM1 whole entry, looked up): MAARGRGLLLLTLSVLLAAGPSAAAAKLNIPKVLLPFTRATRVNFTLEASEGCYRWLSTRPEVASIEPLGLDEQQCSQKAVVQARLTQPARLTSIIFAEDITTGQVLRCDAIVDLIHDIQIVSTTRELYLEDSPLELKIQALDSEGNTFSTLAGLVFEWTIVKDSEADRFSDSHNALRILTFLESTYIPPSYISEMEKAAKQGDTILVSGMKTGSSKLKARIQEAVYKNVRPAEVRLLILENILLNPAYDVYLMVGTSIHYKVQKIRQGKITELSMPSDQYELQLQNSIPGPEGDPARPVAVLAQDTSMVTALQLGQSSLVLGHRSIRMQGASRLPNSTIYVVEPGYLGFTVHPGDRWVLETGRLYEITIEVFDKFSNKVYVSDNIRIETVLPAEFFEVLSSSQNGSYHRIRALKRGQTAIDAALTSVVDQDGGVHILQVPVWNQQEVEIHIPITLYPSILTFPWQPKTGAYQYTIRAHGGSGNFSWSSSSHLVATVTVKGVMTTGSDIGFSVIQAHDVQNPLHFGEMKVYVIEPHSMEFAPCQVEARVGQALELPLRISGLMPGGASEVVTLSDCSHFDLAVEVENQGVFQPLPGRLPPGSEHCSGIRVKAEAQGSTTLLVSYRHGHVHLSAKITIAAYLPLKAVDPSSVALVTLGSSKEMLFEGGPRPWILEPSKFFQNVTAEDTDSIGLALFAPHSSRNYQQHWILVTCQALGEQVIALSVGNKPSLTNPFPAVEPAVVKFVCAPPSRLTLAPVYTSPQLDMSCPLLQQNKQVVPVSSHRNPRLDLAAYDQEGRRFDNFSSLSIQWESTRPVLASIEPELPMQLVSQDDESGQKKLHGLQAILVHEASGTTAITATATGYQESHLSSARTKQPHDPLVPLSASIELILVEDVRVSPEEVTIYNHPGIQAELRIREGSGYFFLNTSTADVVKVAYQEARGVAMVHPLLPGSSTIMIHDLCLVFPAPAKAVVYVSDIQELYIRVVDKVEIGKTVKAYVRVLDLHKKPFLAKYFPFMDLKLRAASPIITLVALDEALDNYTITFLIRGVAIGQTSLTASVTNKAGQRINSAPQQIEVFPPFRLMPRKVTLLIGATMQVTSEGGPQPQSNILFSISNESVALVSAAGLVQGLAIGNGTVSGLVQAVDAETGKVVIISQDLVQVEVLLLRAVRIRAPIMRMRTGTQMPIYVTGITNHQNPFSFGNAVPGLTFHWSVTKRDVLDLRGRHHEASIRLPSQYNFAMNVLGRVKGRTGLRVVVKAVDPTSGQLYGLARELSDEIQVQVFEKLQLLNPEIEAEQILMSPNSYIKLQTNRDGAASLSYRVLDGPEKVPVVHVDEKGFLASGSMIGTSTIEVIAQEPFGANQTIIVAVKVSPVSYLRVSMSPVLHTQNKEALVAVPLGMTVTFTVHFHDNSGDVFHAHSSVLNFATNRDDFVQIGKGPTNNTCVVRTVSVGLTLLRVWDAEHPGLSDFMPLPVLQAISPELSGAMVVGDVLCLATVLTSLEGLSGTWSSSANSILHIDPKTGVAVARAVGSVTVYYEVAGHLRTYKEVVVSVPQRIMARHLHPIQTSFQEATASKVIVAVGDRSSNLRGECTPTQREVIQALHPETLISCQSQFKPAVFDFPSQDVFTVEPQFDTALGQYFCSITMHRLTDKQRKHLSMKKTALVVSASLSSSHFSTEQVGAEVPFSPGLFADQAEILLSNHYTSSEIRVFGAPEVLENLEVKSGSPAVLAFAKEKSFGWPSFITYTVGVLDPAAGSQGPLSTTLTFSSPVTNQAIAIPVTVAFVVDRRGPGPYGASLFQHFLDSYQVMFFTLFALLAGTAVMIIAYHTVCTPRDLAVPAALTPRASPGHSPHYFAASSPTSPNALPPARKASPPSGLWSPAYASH
Sequence of UniProt Q9NZT2 (Q9NZT2 whole entry, looked up): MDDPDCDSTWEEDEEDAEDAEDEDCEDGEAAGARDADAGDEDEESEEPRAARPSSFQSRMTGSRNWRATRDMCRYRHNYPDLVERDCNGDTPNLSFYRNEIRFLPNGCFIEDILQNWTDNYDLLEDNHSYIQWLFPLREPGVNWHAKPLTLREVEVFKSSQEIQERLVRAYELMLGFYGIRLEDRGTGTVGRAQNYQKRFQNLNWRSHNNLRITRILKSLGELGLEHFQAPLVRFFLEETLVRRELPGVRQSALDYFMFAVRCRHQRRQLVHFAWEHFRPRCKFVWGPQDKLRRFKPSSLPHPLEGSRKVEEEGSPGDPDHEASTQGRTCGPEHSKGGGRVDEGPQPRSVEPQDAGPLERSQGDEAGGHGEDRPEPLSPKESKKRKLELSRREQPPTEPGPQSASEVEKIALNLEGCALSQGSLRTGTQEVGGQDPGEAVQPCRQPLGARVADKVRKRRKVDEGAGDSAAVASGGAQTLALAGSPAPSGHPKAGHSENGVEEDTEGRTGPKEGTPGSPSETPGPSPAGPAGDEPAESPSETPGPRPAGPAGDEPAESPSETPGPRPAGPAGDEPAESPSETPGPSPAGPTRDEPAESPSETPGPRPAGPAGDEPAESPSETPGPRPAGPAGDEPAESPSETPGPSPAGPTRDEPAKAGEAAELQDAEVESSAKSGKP
Sequence of UniProt Q86WQ0 (Q86WQ0 whole entry, looked up): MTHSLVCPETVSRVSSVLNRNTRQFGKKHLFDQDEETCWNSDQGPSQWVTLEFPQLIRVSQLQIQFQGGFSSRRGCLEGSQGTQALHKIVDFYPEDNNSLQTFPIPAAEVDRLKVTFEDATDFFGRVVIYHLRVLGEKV
Sequence of UniProt Q6VY07 (Q6VY07 whole entry, looked up): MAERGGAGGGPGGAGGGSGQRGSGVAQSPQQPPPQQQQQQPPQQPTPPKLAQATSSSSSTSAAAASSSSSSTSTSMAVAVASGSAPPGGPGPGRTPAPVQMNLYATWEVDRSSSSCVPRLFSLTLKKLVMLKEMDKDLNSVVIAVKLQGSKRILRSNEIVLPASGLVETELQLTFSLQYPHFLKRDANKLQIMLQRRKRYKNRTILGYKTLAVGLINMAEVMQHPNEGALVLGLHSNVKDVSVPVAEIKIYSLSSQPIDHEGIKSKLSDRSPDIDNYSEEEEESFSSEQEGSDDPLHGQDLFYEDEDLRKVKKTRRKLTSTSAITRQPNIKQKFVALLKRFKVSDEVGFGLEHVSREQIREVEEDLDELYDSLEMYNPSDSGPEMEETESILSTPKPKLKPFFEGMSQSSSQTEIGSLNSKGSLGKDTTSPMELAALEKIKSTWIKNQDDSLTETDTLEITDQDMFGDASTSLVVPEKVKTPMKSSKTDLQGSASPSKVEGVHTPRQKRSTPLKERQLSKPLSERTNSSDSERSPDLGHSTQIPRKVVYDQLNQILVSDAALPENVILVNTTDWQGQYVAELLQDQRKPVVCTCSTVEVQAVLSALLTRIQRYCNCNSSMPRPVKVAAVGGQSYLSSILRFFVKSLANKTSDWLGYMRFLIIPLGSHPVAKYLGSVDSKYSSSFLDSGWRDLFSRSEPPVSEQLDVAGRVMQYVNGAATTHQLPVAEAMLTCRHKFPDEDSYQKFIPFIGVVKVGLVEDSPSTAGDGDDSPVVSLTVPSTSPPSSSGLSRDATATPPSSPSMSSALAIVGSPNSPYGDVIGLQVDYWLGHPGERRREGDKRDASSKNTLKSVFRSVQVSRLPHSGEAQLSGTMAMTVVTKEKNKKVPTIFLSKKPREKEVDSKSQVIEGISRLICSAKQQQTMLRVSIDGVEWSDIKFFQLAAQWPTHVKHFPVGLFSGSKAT
Sequence of UniProt Q00013 (Q00013 whole entry, looked up): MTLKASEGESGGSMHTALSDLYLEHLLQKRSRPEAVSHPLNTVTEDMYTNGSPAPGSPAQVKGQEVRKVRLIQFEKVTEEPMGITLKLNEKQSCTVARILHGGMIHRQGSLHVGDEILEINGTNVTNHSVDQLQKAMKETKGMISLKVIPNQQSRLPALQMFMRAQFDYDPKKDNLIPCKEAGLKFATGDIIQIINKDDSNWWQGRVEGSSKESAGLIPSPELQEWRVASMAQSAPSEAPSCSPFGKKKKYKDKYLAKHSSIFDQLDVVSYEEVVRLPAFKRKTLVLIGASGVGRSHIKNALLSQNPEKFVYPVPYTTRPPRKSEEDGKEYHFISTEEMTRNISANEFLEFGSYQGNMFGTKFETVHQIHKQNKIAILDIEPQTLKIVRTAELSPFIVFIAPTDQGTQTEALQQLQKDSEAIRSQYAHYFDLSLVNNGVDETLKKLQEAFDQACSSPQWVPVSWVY
Sequence of UniProt P84157 (P84157 whole entry, looked up): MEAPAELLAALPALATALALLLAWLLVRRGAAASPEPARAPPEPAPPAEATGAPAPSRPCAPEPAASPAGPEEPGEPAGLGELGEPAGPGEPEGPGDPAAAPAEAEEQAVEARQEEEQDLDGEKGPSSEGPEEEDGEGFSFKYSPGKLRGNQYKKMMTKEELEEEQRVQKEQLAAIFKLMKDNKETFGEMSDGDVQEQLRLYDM
Sequence of UniProt O95747 (O95747 whole entry, looked up): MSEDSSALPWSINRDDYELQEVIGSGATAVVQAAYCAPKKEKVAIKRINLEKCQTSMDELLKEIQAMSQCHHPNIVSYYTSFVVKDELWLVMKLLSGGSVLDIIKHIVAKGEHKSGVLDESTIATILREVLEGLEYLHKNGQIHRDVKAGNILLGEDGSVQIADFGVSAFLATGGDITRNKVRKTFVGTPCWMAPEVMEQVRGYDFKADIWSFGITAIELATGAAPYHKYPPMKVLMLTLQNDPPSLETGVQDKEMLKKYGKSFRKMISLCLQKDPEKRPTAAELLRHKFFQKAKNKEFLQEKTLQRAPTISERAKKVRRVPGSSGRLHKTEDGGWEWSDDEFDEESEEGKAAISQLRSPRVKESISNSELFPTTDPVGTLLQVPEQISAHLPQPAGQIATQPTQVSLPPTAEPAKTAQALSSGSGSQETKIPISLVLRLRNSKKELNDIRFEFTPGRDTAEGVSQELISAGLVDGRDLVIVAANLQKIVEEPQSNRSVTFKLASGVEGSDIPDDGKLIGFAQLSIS

| Target | log2 fold change [1] | log2 fold change (crizotinib) | log2 fold change [2] | log2 fold change [3] | log2 fold change (duvelisib) | log2 fold change (gandotinib) | log2 fold change (tozasertib) | log2 fold change [4] | log2 fold change (doramapimod) | log2 fold change (ispinesib) |
| --- | --- | --- | --- | --- | --- | --- | --- | --- | --- | --- |
| MRPS9 (UniProt P82933) | -0.001 | 0.011 | 0.036 | 0.202 | -0.023 | -0.054 | -0.055 | 0.086 | 0.031 | -0.344 (active) |
| NANS (UniProt Q9NR45) | -0.074 | 0.026 | 0.052 | -0.098 | 0.02 | -0.03 | 0.043 | 0.001 | -0.006 | 0.074 |
| PACS1 (UniProt Q6VY07) | 0.013 | -0.053 | 0.051 | -0.015 | 0.033 | -0.018 | 0 | -0.014 | 0.06 | 0.042 |
| NCL (UniProt P19338) | -0.136 | 0.12 | -0.59 | 0.428 | -0.162 | 0.315 | 0.064 | 0.075 | 0.254 | -0.19 |
| NUP210 (UniProt Q8TEM1) | -0.039 | -0.235 (active) | 0.005 | -0.006 | -0.002 | -0.083 | -0.054 | 0.047 | 0.002 | -0.351 (active) |
| MRPS10 (UniProt P82664) | 0.028 | 0.005 | -0.033 | 0.08 | -0.005 | 0.019 | 0.002 | 0.002 | 0.029 | -0.265 (active) |
| NT5DC1 (UniProt Q5TFE4) | 0.045 | 0.071 | 0.046 | -0.052 | 0.05 | 0.019 | 0.004 | -0.038 | -0.018 | 0.037 |
| NELFA (UniProt Q9H3P2) | -0.01 | 0.082 | 0.198 | -0.011 | 0.118 | 0.004 | 0.142 | 0.234 | -0.014 | -0.068 |
| MXRA7 (UniProt P84157) | 0.043 | -0.012 | 0.051 | -0.138 | -0.069 | -0.122 | 0.005 | 0.047 | 0.035 | 0.103 |
| OXSR1 (UniProt O95747) | 0.031 | -0.127 | 0.021 | 0.011 | 0.037 | -0.096 | -0.013 | 0.095 | 0.011 | -0.055 |
| NOP53 (UniProt Q9NZM5) | -0.116 | 0.029 | -0.019 | 0.638 | -0.335 | 0.377 | 0.147 | -0.027 | 0.277 | 0.015 |
| NACC1 (UniProt Q96RE7) | 0 | 0.005 | 0.082 | -0.03 | 0.103 | -0.129 | 0.161 | 0.152 | -0.064 | -0.019 |
| MPP1 (UniProt Q00013) | 0.064 | -0.092 | 0.05 | 0.001 | 0.007 | -0.073 | -0.022 | 0.061 | 0.023 | -0.108 |
| OTULIN (UniProt Q96BN8) | -0.099 | -0.079 | 0.04 | 0.036 | -0.027 | -0.088 | 0.098 | 0.073 | -0.095 | -0.208 |
| OGFR (UniProt Q9NZT2) | 0.074 | -0.067 | 0.034 | 0.19 | -0.016 | -0.058 | 0.021 | 0.133 | 0.082 | -0.068 |
| OAT (UniProt P04181) | -0.003 | -0.123 | 0.053 | -0.083 | 0.032 | -0.03 | -0.102 | 0.018 | 0.037 | -0.233 (active) |
| NEK3 (UniProt P51956) | -0.086 | 0.08 | 0.19 | -0.19 | -0.032 | 0.103 | 0.083 | 0.05 | -0.014 | -0.006 |
| OTUD4 (UniProt Q01804) | 0.018 | -0.001 | -0.094 | 0.106 | -0.073 | 0.059 | 0.034 | -0.001 | 0.052 | -0.034 |
| NMRAL1 (UniProt Q9HBL8) | 0.228 | 0.469 | 0.054 | 0.04 | 0.046 | -0.169 | -0.056 | -0.009 | 0.001 | -0.103 |
| NME7 (UniProt Q9Y5B8) | -0.187 | -0.136 | -0.027 | 0.046 | -0.031 | -0.091 | 0.068 | 0.056 | 0.033 | -0.117 |
| ORC3 isoform 2 (UniProt Q9UBD5) | -0.054 | -0.434 (active) | 0.015 | -0.005 | -0.03 | -0.044 | 0.062 | 0.177 | 0.016 | -0.17 |
| NCAPD2 (UniProt Q15021) | 0.018 | -0.024 | 0.004 | 0.093 | 0.035 | -0.077 | 0.092 | 0.109 | -0.049 | -0.029 |
| OXA1L (UniProt Q15070) | -0.042 | -0.064 | 0.004 | -0.018 | 0.021 | 0.012 | 0.005 | 0.018 | -0.01 | -0.1 |
| MUL1 (UniProt Q969V5) | -0.023 | 0.038 | 0.078 | -0.006 | -0.042 | -0.018 | 0.083 | -0.02 | 0.056 | -0.01 |
| MLX (UniProt Q9UH92) | -0.038 | -0.188 | 0.092 | -0.001 | -0.131 | -0.239 | -0.043 | 0.115 | 0.03 | -0.186 |
| MKNK1 (UniProt Q9BUB5) | 0.038 | -0.082 | -0.039 | 0.31 (active) | 0.031 | 0.038 | 0.085 | 0.057 | 0.054 | -0.03 |
| NOSIP (UniProt Q9Y314) | 0.108 | 0.329 | -0.08 | -0.03 | 0.118 | -0.118 | 0.191 | 0.257 | -0.113 | 0.133 |
| NOLC1 isoform 2 (UniProt Q14978) | -0.019 | -0.135 | 0.141 | -0.154 | -0.043 | -0.023 | -0.032 | -0.038 | 0.047 | 0.179 |
| NR2C2AP isoform 2 (UniProt Q86WQ0) | 0.085 | 0.011 | 0.138 | 0.025 | 0.044 | -0.035 | 0.08 | 0.01 | -0.17 | 0.285 (active) |
